Screens from PubChem.
This is a sample that favours compounds with a hit; in the whole collection about 2.8% have one here.
SENP7 block = blocks the human protease SENP7 | Q9BQF6 | recombinant SENP7, Z-RLRGG-aminoluciferin luminescence, 40 min | inhibition, % at 5 µM | actives 1.5% (n = 330,000) | AID 434973;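 active = inhibition above about 50% at the single test dose, limit read from the data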;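 also: plate controls were DMSO with enzyme for no effect and no enzyme buffer wells for full effect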
SENP8 block-1 = inhibitors of human SENP8 protease. Q96LD8. recombinant SENP8, Nedd8 substrate fluorescence. inhibition, % at 20 µM. actives 0.64% (n = 360,000). AID 602440; in the data active = inhibition mostly above about 40%, no sharp cut-off; inactive = mostly below about 27%
Target sequence (Q96LD8 whole entry, looked up): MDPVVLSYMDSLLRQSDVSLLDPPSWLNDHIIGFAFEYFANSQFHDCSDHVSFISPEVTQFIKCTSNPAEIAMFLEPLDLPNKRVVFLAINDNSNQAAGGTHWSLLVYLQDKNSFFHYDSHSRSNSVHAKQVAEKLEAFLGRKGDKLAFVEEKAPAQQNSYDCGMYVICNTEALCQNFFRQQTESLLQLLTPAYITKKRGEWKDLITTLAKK
SENP6 inh = inhibitors of human SENP6 protease; actives 1.8% (n = 330,000); Q9GZR1; inhibition, % at 10 µM; Recombinant SENP6 catalytic domain, aminoluciferin luminescence;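 active = inhibition above about 50% at the single tested dose, limit read from the data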;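 also: plate controls were DMSO wells with enzyme for no effect and DMSO wells lacking enzyme for full effect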
SENP8 block-2 = SENP8 protease inhibition. Q96LD8. purified SENP8, Z-RLRGG-aminoluciferin cleavage, luminescence. inhibition, % at 10 µM. actives 1.2% (n = 330,000); in the data active = inhibition above about 50%
HSP90 inh = blocks HSP90-mediated luciferase refolding in reticulocyte lysate. AID 1789. actives 0.91% (n = 290,000). Rabbit reticulocyte lysate, luciferase refolding luminescence, 3 h. inhibition, % at 5.6 µM;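 active = inhibition above the screen-wide mean plus 3 SD, computed separately per campaign, cut at about 16% in these data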;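 also: 0% = DMSO wells and 100% = 60 µM geldanamycin wells; inhibitors lower the luminescence because luciferase stays unfolded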
SENP8 conf = human SENP8 inhibition, confirmed. shares compounds with SENP7 block. Recombinant SENP8, Z-RLRGG-aminoluciferin luminescence, 60 min. inhibition, % at 12.5 µM. actives 40% (n = 6,200). AID 488912;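 active = mean inhibition across replicates above about 50%, limit read from the data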
SENP6 confirm = human SENP6 inhibition, confirmed. shares compounds with SENP7 block. recombinant SENP6, Z-RLRGG-aminoluciferin luminescence. inhibition, % at 12.5 µM. actives 58% (n = 6,200). AID 488915
SENP7 confirm = human SENP7 inhibition, confirmed | shares compounds with SENP7 block | recombinant SENP7, Z-RLRGG-aminoluciferin luminescence, 40 min | inhibition, % at 12.5 µM | actives 69% (n = 6,200) | AID 488917
Casp3 SENP sel = inhibits human caspase-3 in SENP selectivity test | shares compounds with SENP7 block | purified caspase-3, Z-DEVD-aminoluciferin luminescence, 60 min | inhibition, % at 12.5 µM | actives 60% (n = 6,200) | AID 488918;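 active = mean inhibition above about 50%, limit read from the data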;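 also: plate controls were enzyme with DMSO for no effect and wells without caspase-3 for full effect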
Target sequence (P42574 28-227 limits assumed): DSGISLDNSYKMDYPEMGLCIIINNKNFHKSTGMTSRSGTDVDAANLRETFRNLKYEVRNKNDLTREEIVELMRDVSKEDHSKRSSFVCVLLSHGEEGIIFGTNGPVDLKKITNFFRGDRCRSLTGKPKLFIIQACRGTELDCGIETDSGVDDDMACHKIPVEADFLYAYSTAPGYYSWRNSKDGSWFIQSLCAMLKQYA
Luc interf = interferes with luciferase luminescence in SENP counter-screen; AID 488919; shares compounds with SENP7 block; actives 39% (n = 6,200); Pre-incubated SENP8/Z-RLRGG-aminoluciferin, luciferase luminescence interference; inhibition, % at 12.5 µM;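 active = mean inhibition above about 50% when retested at one dose, limit read from the data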;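 also: plate controls were DMSO wells with completed reaction for no effect and substrate without enzyme for full effect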
The depositor's hits bear a star; · = not tested or not shown.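 The calls were made as follows, unless noted: active = mean inhibition above about 50% in the one-dose retest (limit read from the data); inactive = the rest.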

SMILES | SENP7 block | SENP8 block-1 | SENP6 inh | SENP8 block-2 | HSP90 inh | SENP8 conf | SENP6 confirm | SENP7 confirm | Casp3 SENP sel | Luc interf
Cc1cccc(NS(=O)(=O)Cc2ccccc2)n1 | 0.1 | -496.0 | -9.1 | -1.9 | -3.7 | · | · | · | · | ·
Cc1ccnc(NC(=O)c2cc3cc(F)ccc3s2)c1 | 73.1* | -65.6 | 87.1* | 73.1* | 10.8 | 78.8* | 78.2* | 94.8* | 72.6* | 59.6*
O=C(Nc1ncc([N+](=O)[O-])s1)c1ccco1 | 92.1* | 16.0 | 91.6* | 91.5* | 0.1 | 93.1* | 93.2* | 101.5* | 97.6* | 66.1*
c1ccc(C2=NNC(=NCc3ccc4c(c3)OCO4)SC2)cc1 | 1.9 | 12.6 | -0.3 | -6.7 | 1.1 | · | · | · | · | ·
N=c1sccn1CC(=O)Nc1ccc(Cl)c(S(=O)(=O)N2CCOCC2)c1 | -4.5 | 5.9 | 0.8 | -6.4 | 0.8 | · | · | · | · | ·
COc1cc(OC)cc(-c2nc(-c3cccs3)no2)c1 | 32.1 | -17.4 | -27.2 | -1.1 | 0.5 | · | · | · | · | ·
Cc1nc(SCC(=O)N2CCCc3ccccc32)c2oc3ccccc3c2n1 | -3.5 | 8.3 | -5.8 | -2.0 | 2.4 | · | · | · | · | ·
Cc1cccc(N=Nc2c(C)c(C#N)c(O)[nH]c2=O)c1 | 46.9 | 24.4 | 18.3 | 36.5 | 2.3 | · | · | · | · | ·
Cc1c(Cl)cccc1-n1ccnc1SCC(=O)O | -10.0 | -1.1 | -11.2 | -19.3 | -1.4 | · | · | · | · | ·
Clc1cc(Cl)c2nc(N3CCCCC3)sc2c1 | 47.0 | 16.2 | 66.6* | 27.1 | -3.0 | 18.2 | 8.8 | 25.4 | 16.6 | 10.6
O=c1c2cc(-c3ccccc3)sc2nc2n1CCC2 | 72.4* | · | 74.5* | 68.6* | 3.1 | 19.2 | 68.9* | 92.3* | 31.1 | -3.6
COc1ccc2sc3cccc(NCCN(C)C)c3c(=O)c2c1 | · | 29.0 | · | · | · | · | · | · | · | ·
CC(=O)c1csc(Nc2ccccc2Cl)n1 | 54.3* | 12.7 | 41.6 | 13.8 | -1.8 | 13.6 | 14.7 | 69.9* | 63.1* | 47.5
CCOc1ccc(OCc2ccc(C(=O)N/N=C(\C)c3ccccn3)cc2)cc1 | · | 3.9 | · | · | 6.1 | · | · | · | · | ·
O=c1c(-c2ccc(F)cc2)coc2c3c(ccc12)OCCO3 | 76.0* | 6.7 | -11.7 | -3.6 | -2.8 | 12.2 | 7.7 | 13.1 | 16.3 | 5.6
Cc1ccc(-c2cc(-c3ccccc3)no2)cc1 | 98.0* | 12.4 | 96.6* | 92.2* | · | -23.4 | 29.4 | 70.7* | 26.2 | 23.6
C/C(=N\OC(=O)c1ccc(OC(C)C)cc1)c1ccc(C)c(C)c1 | 7.7 | 24.0 | 18.2 | -10.9 | -1.5 | · | · | · | · | ·
Cc1cc(OC(C)C(=O)NC(Cc2c[nH]c3ccc(O)cc23)C(=O)O)c2c(C)c(C)c(=O)oc2c1 (stereo unspecified) | 10.9 | -4.2 | -3.3 | -8.2 | -7.0 | · | · | · | · | ·
N#Cc1ccc(C(=O)Nc2nc3ccccc3[nH]2)cc1 | 73.4* | -32.6 | 69.0* | 50.3* | 8.7 | 2.1 | 40.2 | 70.6* | 68.5* | -1.2
Cn1c(CCNC(=O)c2ccco2)nc2cc([N+](=O)[O-])ccc21 | -9.3 | 2.5 | 12.5 | -1.7 | 0.6 | · | · | · | · | ·
CCOc1cc(/C=C2\N=C(SCC)SC2=O)cc([N+](=O)[O-])c1OC(C)=O | 2.8 | 36.0 | 25.9 | 26.7 | -2.1 | · | · | · | · | ·
O=C(Nc1ccc(F)c(Cl)c1)c1ccc2c(c1)OCO2 | 76.1* | 4.8 | 88.2* | 81.2* | 3.5 | 4.6 | 89.5* | 100.0* | 83.9* | 32.8
Cc1ccc(NC(=S)Nc2cccc3cnccc23)cc1C | 15.3 | -211.8 | 64.7* | 54.4* | 4.8 | 11.8 | 20.2 | 8.5 | -0.5 | -1.4
Oc1ccc(N=Nc2ccc3ccccc3c2)cc1 | 100.7* | 30.1 | 98.4* | 98.3* | -1.5 | 99.0* | 99.6* | 102.3* | 97.5* | 93.8*
O=c1oc(-c2cccs2)nc2sc3c(c12)CCCCC3 | 5.0 | 8.7 | 55.3* | 38.8 | -1.1 | 14.9 | 9.1 | 2.0 | 24.0 | 5.9
